From PubChem BioAssay (Tox21)
Records with an inconclusive call do not appear. Active and inactive are the calls of the source. The call rests on the fitted dose curve; in most records, active means well fitted curve in the direction sought with a large enough effect in the repeat runs; inconclusive means weak or mixed curves; inactive means no such curve, though single readings can be large; an effect the other way counts as inactive or inconclusive.

How the values were obtained:
[1] = qHTS assay to identify small molecule antagonists of the glucocorticoid receptor (GR) signaling pathway - cell viability counter screen (AID 720693); further: nearly all actives have a fitted effect of over 55% in size; further: potency means the concentration at half of the fitted maximal effect
[2] = qHTS assay for identifying genotoxic compounds that show differential cytotoxicity against isogenic chicken DT40 cell lines with known DNA damage response pathways - wild type cell line (AID 743012); further: nearly all actives have a fitted effect of over 60% in size; further: potency means the concentration at half of the fitted maximal effect
In short: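 Cytotoxicity in repair-proficient parental chicken DT40 cells serves as the comparator for Rad54/Ku70- and Rev3-deficient lines. Cells were exposed to compounds for 40 h at 37 C/5% CO2, and ATP-based luminescence (CellTiter-Glo) measured viability.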

[3] = qHTS assay for identifying genotoxic compounds that show differential cytotoxicity against isogenic chicken DT40 cell lines with known DNA damage response pathways - Rev3 mutant cell line (AID 743014); further: nearly all actives have a fitted effect of over 55% in size; further: potency means the concentration at half of the fitted maximal effect
[4] = qHTS assay for identifying genotoxic compounds that show differential cytotoxicity against isogenic chicken DT40 cell lines with known DNA damage response pathways - Rad54/Ku70 mutant cell line (AID 743015); further: nearly all actives have a fitted effect of over 60% in size; further: potency means the concentration at half of the fitted maximal effect
[5] = qHTS assay to identify small molecule antagonists of the androgen receptor (AR) signaling pathway - cell viability counter screen (AID 743033; further: nearly all actives have a fitted effect of over 45% in size; further: potency means the concentration at half of the fitted maximal effect)
[6] = qHTS assay to identify small molecule antagonists of the androgen receptor (AR) signaling pathway using the MDA cell line - cell viability counter screen (AID 743041; further: nearly all actives have a fitted effect of over 45% in size; further: potency means the concentration at half of the fitted maximal effect)
In short: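 In this qHTS counter assay, fluorescence intensity after CellTiter-Fluor addition indicated viability of MDA-kb2 AR-luc cells given compounds and R1881 for 16 h at 37C.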

[7] = target: Androgen receptor (Homo sapiens) (UniProt P10275); assay: qHTS assay to identify small molecule antagonists of the androgen receptor (AR) signaling pathway using the MDA cell line (AID 743042; further: nearly all actives have a fitted effect of over 55% in size)
Chain of Androgen receptor (Homo sapiens) (P10275 whole entry, looked up): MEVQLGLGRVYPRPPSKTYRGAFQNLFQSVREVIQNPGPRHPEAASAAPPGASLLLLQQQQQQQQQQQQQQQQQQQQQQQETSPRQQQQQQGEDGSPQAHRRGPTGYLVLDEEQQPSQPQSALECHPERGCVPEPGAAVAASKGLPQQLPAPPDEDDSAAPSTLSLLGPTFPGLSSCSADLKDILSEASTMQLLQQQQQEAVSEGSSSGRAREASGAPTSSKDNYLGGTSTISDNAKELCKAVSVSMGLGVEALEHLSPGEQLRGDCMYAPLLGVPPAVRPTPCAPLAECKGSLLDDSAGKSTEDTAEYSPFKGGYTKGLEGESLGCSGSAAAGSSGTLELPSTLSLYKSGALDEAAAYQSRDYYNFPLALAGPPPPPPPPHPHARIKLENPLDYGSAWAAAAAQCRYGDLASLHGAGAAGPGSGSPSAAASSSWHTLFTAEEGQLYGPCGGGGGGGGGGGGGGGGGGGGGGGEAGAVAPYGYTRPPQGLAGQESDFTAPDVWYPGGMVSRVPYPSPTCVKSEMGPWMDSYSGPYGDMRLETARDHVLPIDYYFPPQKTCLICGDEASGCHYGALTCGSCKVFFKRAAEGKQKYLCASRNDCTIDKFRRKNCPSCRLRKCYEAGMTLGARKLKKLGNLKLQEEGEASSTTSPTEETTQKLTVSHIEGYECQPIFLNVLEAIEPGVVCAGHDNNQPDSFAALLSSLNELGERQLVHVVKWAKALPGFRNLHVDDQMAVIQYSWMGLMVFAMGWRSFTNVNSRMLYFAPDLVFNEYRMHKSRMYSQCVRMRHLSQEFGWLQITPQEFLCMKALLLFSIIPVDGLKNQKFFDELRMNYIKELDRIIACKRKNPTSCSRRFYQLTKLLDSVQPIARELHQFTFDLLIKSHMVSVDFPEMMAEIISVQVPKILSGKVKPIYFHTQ
In short: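 MDA-kb2 cells (human breast carcinoma, stably carrying an MMTV-luciferase reporter responsive to AR and GR) were plated at 3,000 cells/well and preincubated 5 hr at 37C, then given compound plus R1881 agonist for 16 h. ONE-Glo luminescence was read.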

Measured: Potency

Cc1ccc2c(Br)cc(Br)c(O)c2n1
inactive: [1] | [5] | [6]
active: [2] 7.5 µM | [3] 9.44 µM | [4] 8.41 µM

Nc1cccc2c1CN(C1CCC(=O)NC1=O)C2=O (configuration not stated)
inactive: [1] | [2] | [3] | [4] | [5] | [6]

O=C(O)CCc1nc(-c2ccccc2)c(-c2ccccc2)o1
inactive: [1] | [2] | [3] | [4] | [5] | [6]

C=CC(=O)[O-].C=CC(=O)[O-].[Zn+2]
inactive: [1] | [2] | [3] | [4] | [5] | [6]

CCCCCCCC/C=C\CCCCCCCCCCCC(=O)O
inactive: [1] | [2] | [3] | [4] | [5] | [6] | [7]

c1csc(SSc2cccs2)c1
inactive: [1] | [6]
active: [2] 12.2 µM | [3] 6.86 µM | [4] 10.9 µM | [5] 38.9 µM

Cc1ccc(OC(=O)c2ccccc2O)cc1
inactive: [1] | [2] | [3] | [4] | [5] | [6]

CCCCOc1ccc(OCCCN2CCOCC2)cc1
inactive: [1] | [5] | [6]
active: [2] 2.54 µM | [3] 1.01 µM | [4] 2.27 µM

CC(=O)Oc1ccc([N+](=O)[O-])cc1CCl
inactive: [1] | [5]
active: [2] 8.63 µM | [3] 1.72 µM | [4] 3.86 µM | [6] 54.5 µM

OCCN1CCN(CCCN2c3ccccc3Sc3ccc(Cl)cc32)CC1
inactive: [1] | [6]
active: [2] 3.59 µM | [3] 2.85 µM | [4] 4.52 µM | [5] 4.56 µM

CCCCCCCC/C=C\CCCCCCCCO
inactive: [1] | [2] | [3] | [4] | [5] | [6]

O=C(O)C[C@H](NC(=O)OCc1ccccc1)C(=O)O
inactive: [1] | [2] | [3] | [4] | [5] | [6]

CC(CCC(=O)O)C(=O)O (configuration not stated)
inactive: [1] | [2] | [3] | [4] | [5] | [6]

CN1CC(=O)N2[C@H](c3ccc4c(c3)OCO4)c3[nH]c4ccccc4c3C[C@@H]2C1=O
inactive: [1] | [2] | [3] | [4] | [5] | [6]

CC(=O)OCCN(CCOC(C)=O)c1ccc(N=Nc2ccc([N+](=O)[O-])cc2C#N)cc1
active: [2] 61.1 µM | [3] 30.6 µM | [4] 30.6 µM
inactive: [1] | [5] | [6]

O=c1c(O)c(-c2ccc(O)cc2)oc2cc(O)cc(O)c12
inactive: [1] | [5] | [6]
active: [2] 32.8 µM | [3] 11.6 µM | [4] 36.8 µM

Cc1cc(C)c(N)cc1C
inactive: [1] | [2] | [3] | [4] | [5] | [6]

CN1C[C@H](C(=O)N[C@]2(C)O[C@@]3(O)[C@@H]4CCCN4C(=O)[C@H](Cc4ccccc4)N3C2=O)C[C@@H]2c3cccc4[nH]cc(c34)C[C@H]21
inactive: [1] | [5] | [6]
active: [2] 23.7 µM | [3] 29.8 µM | [4] 16.8 µM

COc1ccccc1Oc1c(NS(=O)(=O)c2ccc(C(C)(C)C)cc2)nc(-c2ncccn2)nc1OCCO
inactive: [1] | [2] | [3] | [4] | [5] | [6]

CCN(CC)CCNC(=O)COc1ccc(OC)cc1
inactive: [1] | [2] | [3] | [4] | [5] | [6]

CC1CC(OC(=O)C(O)c2ccccc2)CC(C)(C)N1C (configuration not stated)
inactive: [1] | [2] | [3] | [4] | [5] | [6]

N#CCCN(CCO)CCO
inactive: [1] | [2] | [3] | [4] | [5] | [6]

Cc1cc(=O)c2c(O)c3c(O)cc(=O)c4c3c3c(cc(O)c1c23)C(C)(C)C=4O
active: [1] 1.69 µM | [2] 0.944 µM | [3] 1.06 µM | [4] 1.06 µM
inactive: [5] | [6]

Cc1[nH]cnc1CN1CCc2c(c3ccccc3n2C)C1=O
inactive: [1] | [2] | [3] | [4] | [5] | [6]

Nc1ncnc2c1ncn2[C@H]1CC[C@@H](CO)O1
inactive: [1] | [3] | [5] | [6]
active: [2] 26.6 µM | [4] 23.7 µM

C=COCC(C)C
inactive: [1] | [2] | [3] | [4] | [5] | [6]
